The panel holds about 83,000 compounds, 20% with a hit somewhere; the sample as a whole holds those more often.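 Percent growth is the endpoint: 0 to 100 indicates growth inhibition (40 means 60% inhibition), 0 means no net growth, and negative values indicate cell death.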 A number with no mark means an inactive call. Activity calls are given as the source filed them. Rule for the calls: active = growth percent below 10; inactive = the rest.
tested on: MALME-3M melanoma; assay: NCI-60 one-dose screen, 48 h (100 = growth as untreated, 0 = no growth, -100 = all killed); details: 10 µM unless noted

| SMILES | growth |
| --- | --- |
| COc1ccc(-c2nn(-c3ccccc3)cc2/C=C/C(=O)c2ccc(NC(=O)CCCCCCC(=O)NO)cc2)cc1 | 137% |
| O=C(NCCCNc1cc(-c2cn(-c3ccccc3)nc2-c2cccc(O)c2)ccn1)Nc1cccc(C(F)(F)F)c1 | 17.7% |
| Cc1[nH]nc2ccc(-c3nc4cnc(N5CCN(C)CC5)cn4c3Nc3ccc(F)cc3Br)cc12 | 76.8% |
| O=C(/C=C/c1cccc(O)c1)c1ccc(O)cc1 | 106% |
| C#Cc1ccc(NC(=O)c2ccc(/C=C/C(=O)c3nccn3C)cc2)c(F)c1 | 89.8% |
| O=C(Nc1ccc(F)cc1)c1cc(-c2ccc(F)cc2F)ccc1O | -10.5% (active) |
| Oc1ccc(CSc2nnc(-c3ccc(Oc4ccccc4)cc3)o2)c2cccnc12 | 70.8% |
| Cc1ccc(NC(=O)c2ccc(CN3CCN(C)CC3)c(C(F)(F)F)c2)cc1Oc1ccc(-c2[nH]nc3ncnc(N)c23)cc1 | -12% (active) |
| N#Cc1c(NC(=O)c2ccccc2C(F)(F)F)sc2c1CCC(=O)C2 | -17.3% (active) |
| CCN(CC)c1ccc2cc(C(=O)NCCOCCOCCOCCn3cc(CCC(=O)Nc4ccc(C(=O)c5ccc(NC(=O)OC(C)(C)C)cc5)cc4)nn3)c(=O)oc2c1 | 83.9% |
| CS(=O)(=O)c1ccc(-c2nn(-c3ccccc3)cc2/C=N/NC(=O)c2ccncc2)cc1 | 95.5% |
| Cc1ccc(S(=O)(=O)N/N=C/c2cn(-c3ccc(F)cc3)nc2-c2ccc(S(C)(=O)=O)cc2)cc1 | 71% |
| CS(=O)(=O)c1ccc(-c2nn(-c3ccccc3)cc2/C=C/C(=O)c2ccc(Br)cc2)cc1 | 71.3% |
| O=C(NCCCNc1cc(-c2cn(-c3ccccc3)nc2-c2cccc(O)c2)ccn1)Nc1ccc(F)cc1 | -27.3% (active) |
| CN1C(=O)N(C)C2C1NN=c1s/c(=C\c3ccccn3)c(=O)n12 (configuration not stated) | 92.7% |
| Fc1ccc(-c2cc3nc(C(Cl)Cl)nc(-c4cccs4)n3n2)cc1 | 62.5% |

| SMILES | growth |
| --- | --- |
| COc1ccc([C@H]2c3[nH]c4ccccc4c3C[C@@H]3C(=O)N(C4CCN(Cc5ccccc5)CC4)CC(=O)N23)c(OC)c1 | 97.1% |
| Cn1ccnc1C(=O)/C=C/c1ccc(C(=O)Nc2ccc(NC(=O)CCNC(=O)c3csc(Br)n3)cc2)cc1 | 102% |
| Cc1nn(-c2ccccc2)cc1/C=N/Nc1nc(Nc2ccccc2)nc(Nc2ccc(S(N)(=O)=O)cc2)n1 | -25.6% (active) |
| COCCC[C@H]1O[C@@](O)([C@H](C)[C@@H]2CC(OC)C(O)/C=C(C)/C=C(C)/C=C(\C)C(OC3O[C@@H](C)[C@H](O)C(O)[C@@H]3O)C(C)/C=C(C)/C=C(OC)/C=C(\C)C(=O)O2)C(OC)C(O)[C@]1(C)O[C@H]1C[C@@H](O)[C@H](O[C@H]2C[C@](C)(O)[C@H](O)C(C)O2)C(C)O1 (some centres not stated) | 51.1% |
| COc1ccc(N2C(=O)c3cc(OC)c(OC)cc3NC2SCc2ccccc2)cc1 (configuration not stated) | 95.2% |
| Cc1cc2nc(C(Cl)Cl)nc(-c3ccco3)n2n1 | 108% |
| COc1ccc(S(=O)(=O)NCCCNc2nccc(-n3cnc4ccccc43)n2)cc1 | 107% |
| O=C(NCCCNc1cc(-c2cn(-c3ccccc3)nc2-c2cccc(O)c2)ccn1)Nc1cc(C(F)(F)F)cc(C(F)(F)F)c1 | 67% |
| Cc1ccc(NC(=O)c2ccc(CN3CCN(C)CC3)c(I)c2)cc1Oc1ccc(-c2[nH]nc3ncnc(N)c23)cc1 | -72.7% (active) |
| Cc1ccc(-n2cc(/C=C/C(=O)c3ccc(S(C)(=O)=O)cc3)c(-c3ccc(S(C)(=O)=O)cc3)n2)cc1 | 50.3% |
| COc1cc(/C=C/C(=O)c2ccc(NC(=O)CSc3nnc(-c4ccc5nc(-c6ccccc6)[nH]c5c4)o3)cc2)cc(OC)c1OC | 109% |
| O=c1oc2ccc(-c3ccc(F)cc3F)cc2c(=O)n1-c1cccc(C(F)(F)F)c1 | -14.7% (active) |
| C#CCOc1ccccc1C(Nc1ccccc1)c1nnnn1C1CCCCC1 (configuration not stated) | 100% |
| NCCN1CCN(c2nc(-c3ccccc3)nc3nc(-c4ccccc4)oc23)CC1 | -68.8% (active) |
| CN1C(=O)N(C)C2Nn3c(s/c(=C\c4ccccn4)c3=O)=NC21 (configuration not stated) | 82.4% |
| CNC(=O)c1cc(N2CCc3cc(NC(=O)Nc4ccc(Cl)c(Cl)c4)ccc32)ccn1 | 68.3% |

From PubChem BioAssay (NCI)
